Molecules are shown by their SMILES. Results filed as inconclusive are left out. A call without a number means that no potency is given here. Activity calls are given as the source filed them. Calls follow the shape of the full dose curve.

The nature of the assay: Primary qHTS for Vero E6 cytotoxicity: counterscreen for inhibitors of SARS-S pseudo-typed particle cell entry (AID 1479150). As to conditions: cell viability; series mostly up to 57.1 µM.
For the compound `C[C@@H](O)[C@H](N)C(=O)O`, the Potency entry is “inactive”.
On to `O=c1cc(CO)occ1O`, for which the Potency result was “inactive”.
Take `CC(=O)Oc1ccc2c(c1)CC[C@@H]1[C@@H]2CC[C@]2(C)[C@@H](O)CC[C@@H]12`: the Potency result was “inactive”.
Regarding `O=C(O)c1ccc(OCCCOc2ccc(C(=O)O)cc2)cc1`, the Potency result was “inactive”.
For `COc1ccc2c(c1)c(CC(=O)OCC(=O)O)c(C)n2C(=O)c1ccc(Cl)cc1`, the Potency result is “inactive”.
Consider `CCCSS/C(CCO)=C(\C)N(C=O)Cc1cnc(C)nc1N`, for which the Potency entry was “inactive”.
With `CC(C)c1cc2c(cc1S(=O)(=O)O)[C@@]1(C)CCC[C@@](C)(C(=O)O)[C@@H]1CC2`, the Potency result is “inactive”.
The same measure, in the same setting: the value for `COc1cc(NS(=O)(=O)c2ccc(N)cc2)nc(OC)n1` was “inactive”; that for `CCOc1ccc2nc(S(N)(=O)=O)sc2c1` was “inactive”; that for `C#C[C@]1(O)CC[C@H]2[C@@H]3CCC4=CC(=O)CC[C@@H]4[C@H]3CC[C@@]21C` was “inactive”.
As for `Nc1nc2ncc(CNc3ccc(C(=O)N[C@@H](CCC(=O)O)C(=O)O)cc3)nc2c(=O)[nH]1`, the Potency result is “inactive”.
For `OC[C@H]1O[C@@H](O[C@@H]2[C@@H](CO)O[C@](O)(CO)[C@H]2O)[C@H](O)[C@@H](O)[C@H]1O`, the Potency entry was “inactive”.
Turning to `O=C(O)CCNC(=O)c1ccccc1`, the Potency result is “inactive”.
Take `Cc1ccc(C(=O)Oc2ccc(C(O)CNC(C)(C)C)cc2OC(=O)c2ccc(C)cc2)cc1` (stereo not drawn): the Potency entry is “inactive”.
`COc1ccc(CN(CCN(C)C)c2ncccn2)cc1`: the Potency entry was “inactive”.
Regarding `CCOC(=O)OC(C)OC(=O)[C@@H]1N2C(=O)[C@@H](NC(=O)[C@H](N)c3ccccc3)[C@H]2SC1(C)C` (stereo partly drawn), the Potency entry is “inactive”.
On to `COc1ccccc1N1CCN(CCCNc2cc(=O)n(C)c(=O)n2C)CC1`, for which the Potency entry is “inactive”.
Take `NCCNC(=O)c1ccc(Cl)cn1`: the Potency result was “inactive”.
As to `OC[C@@H](O)[C@H](O)[C@H](O)[C@@H](O)CO`, the Potency entry is “inactive”.
Turning to `COCCc1ccc(OCC(O)CNC(C)C)cc1` (stereo not drawn), the Potency entry was “inactive”.
In the case of `Cc1ccc2c(Cl)cc(Cl)c(O)c2n1`, the Potency result is “inactive”.
For `C#C[C@]1(O)CC[C@H]2[C@@H]3CCc4cc(OC)ccc4[C@H]3CC[C@@]21C`, the Potency entry was “inactive”.
In the case of `CC(=O)O[C@H]1C[C@@H]2CC[C@@H]3[C@H](CC[C@@]4(C)[C@H]3C[C@H]([N+]3(C)CCCCC3)[C@@H]4OC(C)=O)[C@@]2(C)C[C@@H]1N1CCCCC1`, the Potency result was “inactive”.
Regarding `C=Cc1c(C)c2cc3[nH]c(cc4nc(cc5nc(cc1[nH]2)C(C)=C5CCC(=O)O)C(CCC(=O)O)=C4C)c(C)c3C=C`, the Potency result is “inactive”.
As for `CCN(CC)CC(=O)Nc1c(C)cccc1C(=O)OC`, the Potency result is “inactive”.
Consider `c1ccc2[nH]c(-c3cscn3)nc2c1`, for which the Potency entry was “inactive”.
Consider `CCNC(=O)NCCCOc1cccc(CN2CCCCC2)c1`, for which the Potency entry was “inactive”.
Still for that read-out and setting: then `CCOC(=O)c1ccc(NC(=O)CN2CCCCC2)cc1`, with “inactive”; and `CC(C(=O)O)c1ccc2c(c1)Cc1cccnc1O2` (stereo not drawn), with “inactive”; and `Nc1ccc(C(=O)NCC(=O)O)cc1`, with “inactive”.
Turning to `C/C(=C(\CCOP(=O)(O)O)SC(=O)c1ccccc1)N(C=O)Cc1cnc(C)nc1N`, the outcome was “inactive [at 5.34 µM]”.
Regarding `CNC(=O)c1c(I)c(NC(=O)CCCCC(=O)Nc2c(I)c(C(=O)O)c(I)c(C(=O)NC)c2I)c(I)c(C(=O)O)c1I`, the Potency result was “inactive”.
Take `OCC(CO)N[C@H]1C[C@](O)(CO)[C@@H](O)[C@H](O)[C@H]1O`: the Potency result is “inactive”.
On to `C[C@H]1NCc2cc(-c3ccc4c(=O)c(C(=O)O)cn(C5CC5)c4c3OC(F)F)ccc21`, for which the Potency entry is “inactive”.
For `COc1cccc(N(C)C(=S)Oc2ccc3c(c2)CCCC3)n1`, the Potency entry was “inactive”.
As for `NC(CSCC(=O)O)C(=O)O` (stereo not drawn), the Potency result was “inactive”.
Take `CC1(C)O[C@@H]2C[C@H]3[C@@H]4CCC5=CC(=O)CC[C@]5(C)[C@@]4(F)[C@@H](O)C[C@]3(C)[C@]2(C(=O)CCl)O1`: the Potency entry was “inactive”.
Turning to `CCC(=O)c1ccc(O)cc1`, the Potency entry was “inactive”.

The values above are taken from PubChem BioAssay (NCATS).
